Experimental data as given in PubChem BioAssay (NCATS).
Results filed as inconclusive are left out. A number with no mark means an inactive call. Calls follow the shape of the dose curve; as a rule, active = well fitted curve in the direction sought with a large enough effect; inconclusive = small, poorly fitted or top-dose-only effect, or another doubt; inactive = no such curve, though single readings can be large; an effect the other way counts as inactive or inconclusive.
Also: top concentration of the series differs between compounds.

System: not listed separately
Test: Primary qHTS for inhibitors of La Crosse Virus (LACV) - induced cell death in SH-SY5Y cells (AID 1508616);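 also: 0% = infected DMSO wells and 100% = uninfected DMSO wells; higher means more rescue of cells from virus-induced death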
Settings: SH-SY5Y LACV cytopathicity rescue, ATP luminescence, 6 d; series mostly up to 4.29 µM; activity change: at the top concentration
Method in brief: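 SH-SY5Y cells (6000/well) plated 24 h, then given compounds by pin transfer and LACV at 0.01 MOI for 6 days at 37C. Viability measured by ATPLite luminescence, normalized to infected DMSO and uninfected DMSO.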
With `Cc1coc2ccccc2c1=O` the “activity change” value was 27.8%.
With `OCc1c[nH]c2ccccc12` the “activity change” value was 4.87% [at 8.54 µM].
For `CN1Cc2cc(C(=O)N3CCC(C4CCNCC4)CC3)ccc2NC(CC(=O)O)C1=O` (centres undefined), the “activity change” value was -12%.
In the case of `COc1cc(/C=C/C(N)=O)cc(OC)c1OC`, the “activity change” value is reported as 10.5%.
With `CNC[C@H](O)[C@@H](O)[C@H](O)[C@H](O)CO` the “activity change” value was -3.65%.
Molecule `CC1CN(c2cc3c(cc2F)c(=O)c(C(=O)O)cn3-c2ccc(F)cc2F)CCN1` (centres undefined) has an activity change of -2.85% [at 0.431 µM].
For `CCCC(=O)O[C@]1(C(=O)COC(=O)CC)CC[C@H]2[C@@H]3CCC4=CC(=O)CC[C@]4(C)[C@H]3[C@@H](O)C[C@@]21C`, the “activity change” value was -2.08% [at 1.78 µM].
In the case of `O=C(Nc1ccc(Cl)cc1)Nc1ccc(Cl)c(Cl)c1`, the “activity change” value is reported as 49.7%.
With `COc1c(N2C[C@@H]3CCCN[C@@H]3C2)c(F)cc2c(=O)c(C(=O)O)cn(C3CC3)c12` the “activity change” value was 22.4%.
In the case of `O=C(Oc1ccccc1)c1cccc(C(=O)Oc2ccccc2)c1`, the “activity change” value is reported as 24.4% [at 9.63 µM].
For `Cc1cc(OCCOCC[N+](C)(C)Cc2ccccc2)ccc1C(C)(C)CC(C)(C)C`, the “activity change” value was 1.49%.
For `COCCc1ccc(OCC2CO2)cc1` (centres undefined), the “activity change” value was -4.37%.
For `Cc1ccc2c(Cl)cc(Cl)c(O)c2n1`, the “activity change” value was -7.24%.
With `CC(C)NCCCC1(C(N)=O)c2ccccc2-c2ccccc21` the “activity change” value was 3.2%.
With `NS(=O)(=O)c1cc(C(=O)NN2C[C@H]3[C@H]4CCC(C4)[C@H]3C2)ccc1Cl` the “activity change” value was 27.3%.
In the case of `O=C(c1cc(O)c(O)c(O)c1)c1ccc(O)c(O)c1O`, the “activity change” value is reported as -8.83%.
In the case of `CCC1=C[C@@H]2CN(C1)Cc1c([nH]c3ccccc13)[C@@](C(=O)OC)(c1cc3c(cc1OC)N(C)[C@H]1[C@@](O)(C(=O)OC)[C@H](OC(C)=O)[C@]4(CC)C=CCN5CC[C@]31[C@@H]54)C2`, the “activity change” value is reported as -88.2%.
With `O=C(CCCl)NCCc1ccccc1` the “activity change” value was 33.4%.
In the case of `Cc1nc(N)nc(N)c1-c1ccc(Cl)c(Cl)c1`, the “activity change” value is reported as -24.2%.
In the case of `CC(NCCC(c1ccccc1)c1ccccc1)c1ccccc1` (centres undefined), the “activity change” value is reported as -12.6%.
For `OCCCc1ccccc1`, the “activity change” value was 51%.
For `[O-][n+]1cccc(/C(Cl)=N/OC[C@@H](O)CN2CCCCC2)c1`, the “activity change” value was -9.96%.
With `Nc1ccc(O)cc1` the “activity change” value was -4.38%.
With `O=C(OCC(O)CO)c1ccccc1Nc1ccnc2c(C(F)(F)F)cccc12` (centres undefined) the “activity change” value was 20.3%.
With `O=C(O)Cc1ccc(OCCNC[C@H](O)c2ccccc2)cc1` the “activity change” value was -20.1%.
With `Cc1c(N)cccc1C(F)(F)F` the “activity change” value was -10.2%.
With `CCN(CC)CC(=O)OCC(=O)[C@@]1(O)CC[C@H]2[C@@H]3CCC4=CC(=O)CC[C@]4(C)[C@H]3[C@@H](O)C[C@@]21C` the “activity change” value was 0.422%.
In the case of `Cc1ccc(C(=O)Oc2ccc(C(O)CNC(C)(C)C)cc2OC(=O)c2ccc(C)cc2)cc1` (centres undefined), the “activity change” value is reported as -7.2%.
For `N#Cc1cc(NC(=O)C(=O)O)c(Cl)c(NC(=O)C(=O)O)c1`, the “activity change” value was -4.24%.
For `O=C1Nc2ccccc2C1(c1ccc(O)cc1)c1ccc(O)cc1`, the “activity change” value was 1.83%.
With `C[C@H]1C[C@@H]2[C@H]([C@@H](O)C[C@@]3(C)[C@H]2CC[C@]3(O)C(=O)CO)[C@@]2(C)C=CC(=O)C=C12` the “activity change” value was 21.3%.
For `OC1(c2ccccc2)CCNCC1`, the “activity change” value was 6.85%.
For `CCCCCCCCCCCC[N+](C)(C)Cc1ccccc1`, the “activity change” value was 5.1%.
For `CO[C@@H]1[C@@H](O[C@@H]2O[C@H](C)[C@@H](O[C@H]3C[C@@](C)(O)[C@@H](O)[C@H](C)O3)[C@H](N(C)C)[C@H]2O)[C@@H](CC=O)C[C@@H](C)[C@@H](O[C@@H]2CC[C@H](N(C)C)[C@@H](C)O2)/C=C/C=C/C[C@@H](C)OC(=O)C[C@H]1OC(C)=O`, the “activity change” value was -3.47%.
In the case of `CC(=O)[C@@]1(O)CC[C@H]2[C@@H]3C[C@H](C)C4=CC(=O)CC[C@]4(C)[C@H]3CC[C@@]21C`, the “activity change” value is reported as -6%.

Molecular target: Calcium and integrin-binding protein 1 (Homo sapiens) (UniProt Q99828)
Sequence (Q99828 whole entry, looked up): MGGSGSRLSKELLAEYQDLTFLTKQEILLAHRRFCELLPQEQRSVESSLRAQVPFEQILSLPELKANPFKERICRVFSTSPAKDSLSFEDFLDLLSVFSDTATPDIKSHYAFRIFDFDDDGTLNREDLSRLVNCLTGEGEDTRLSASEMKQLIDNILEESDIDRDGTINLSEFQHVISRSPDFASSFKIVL
Test: Primary qHTS for Identification of Calcium Integrin Binding Protein 1 (CIB1) Competitor (AID 1508620);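 also: GST tagged CIB1 binding a fluorescein labelled alphaIIb integrin peptide tracer; % is scaled to controls: 0 for no effect and ±100 for the full control effect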
Settings: CIB1-GST / FITC-alphaIIb peptide fluorescence polarization; series mostly up to 114 µM; activity change, negative = inhibition: at the top concentration
Method in brief: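 Fluorescence polarization competition: CIB1-GST (1 uM final) preincubated with compound 15 min at room temperature, then FITC-labeled alphaIIb peptide (100 nM final) added for another 15 min. Polarization read at Ex 480/Em 540.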
In the case of `Cc1coc2ccccc2c1=O`, the “activity change, negative = inhibition” value is reported as -2.12%.
For `OCc1c[nH]c2ccccc12`, the “activity change, negative = inhibition” value was -8.26% [at 228 µM].
For `CN1Cc2cc(C(=O)N3CCC(C4CCNCC4)CC3)ccc2NC(CC(=O)O)C1=O` (centres undefined), the “activity change, negative = inhibition” value was -2.39%.
For `COc1cc(/C=C/C(N)=O)cc(OC)c1OC`, the “activity change, negative = inhibition” value was -2.5%.
In the case of `CNC[C@H](O)[C@@H](O)[C@H](O)[C@H](O)CO`, the “activity change, negative = inhibition” value is reported as -1.56%.
With `CC1CN(c2cc3c(cc2F)c(=O)c(C(=O)O)cn3-c2ccc(F)cc2F)CCN1` (centres undefined) the “activity change, negative = inhibition” value was 2.01%.
For `CCCC(=O)O[C@]1(C(=O)COC(=O)CC)CC[C@H]2[C@@H]3CCC4=CC(=O)CC[C@]4(C)[C@H]3[C@@H](O)C[C@@]21C`, the “activity change, negative = inhibition” value was -0.475% [at 57.7 µM].
For `O=C(Nc1ccc(Cl)cc1)Nc1ccc(Cl)c(Cl)c1`, the “activity change, negative = inhibition” value was -1.07%.
In the case of `COc1c(N2C[C@@H]3CCCN[C@@H]3C2)c(F)cc2c(=O)c(C(=O)O)cn(C3CC3)c12`, the “activity change, negative = inhibition” value is reported as -10.1%.
With `O=C(Oc1ccccc1)c1cccc(C(=O)Oc2ccccc2)c1` the “activity change, negative = inhibition” value was -5.04% [at 228 µM].
For `Cc1cc(OCCOCC[N+](C)(C)Cc2ccccc2)ccc1C(C)(C)CC(C)(C)C`, the “activity change, negative = inhibition” value was -6.09%.
For `COCCc1ccc(OCC2CO2)cc1` (centres undefined), the “activity change, negative = inhibition” value was 4.51%.
With `Cc1ccc2c(Cl)cc(Cl)c(O)c2n1` the “activity change, negative = inhibition” value was -2.78%.
With `NS(=O)(=O)c1cc(C(=O)NN2C[C@H]3[C@H]4CCC(C4)[C@H]3C2)ccc1Cl` the “activity change, negative = inhibition” value was -3.07%.
For `CCC1=C[C@@H]2CN(C1)Cc1c([nH]c3ccccc13)[C@@](C(=O)OC)(c1cc3c(cc1OC)N(C)[C@H]1[C@@](O)(C(=O)OC)[C@H](OC(C)=O)[C@]4(CC)C=CCN5CC[C@]31[C@@H]54)C2`, the “activity change, negative = inhibition” value was 1.81%.
With `O=C(CCCl)NCCc1ccccc1` the “activity change, negative = inhibition” value was -1.83%.
With `Cc1nc(N)nc(N)c1-c1ccc(Cl)c(Cl)c1` the “activity change, negative = inhibition” value was 1.36%.
With `CC(NCCC(c1ccccc1)c1ccccc1)c1ccccc1` (centres undefined) the “activity change, negative = inhibition” value was -14.1%.
For `[O-][n+]1cccc(/C(Cl)=N/OC[C@@H](O)CN2CCCCC2)c1`, the “activity change, negative = inhibition” value was 0.558%.
For `O=C(OCC(O)CO)c1ccccc1Nc1ccnc2c(C(F)(F)F)cccc12` (centres undefined), the “activity change, negative = inhibition” value was -0.0739%.
For `O=C(O)Cc1ccc(OCCNC[C@H](O)c2ccccc2)cc1`, the “activity change, negative = inhibition” value was -3.56%.
In the case of `Cc1c(N)cccc1C(F)(F)F`, the “activity change, negative = inhibition” value is reported as -2.17%.
In the case of `CCN(CC)CC(=O)OCC(=O)[C@@]1(O)CC[C@H]2[C@@H]3CCC4=CC(=O)CC[C@]4(C)[C@H]3[C@@H](O)C[C@@]21C`, the “activity change, negative = inhibition” value is reported as 0.832%.
For `Cc1ccc(C(=O)Oc2ccc(C(O)CNC(C)(C)C)cc2OC(=O)c2ccc(C)cc2)cc1` (centres undefined), the “activity change, negative = inhibition” value was -10.4%.
With `N#Cc1cc(NC(=O)C(=O)O)c(Cl)c(NC(=O)C(=O)O)c1` the “activity change, negative = inhibition” value was -5.9%.
For `O=C1Nc2ccccc2C1(c1ccc(O)cc1)c1ccc(O)cc1`, the “activity change, negative = inhibition” value was 9%.
In the case of `OC1(c2ccccc2)CCNCC1`, the “activity change, negative = inhibition” value is reported as 3.36%.
In the case of `CO[C@@H]1[C@@H](O[C@@H]2O[C@H](C)[C@@H](O[C@H]3C[C@@](C)(O)[C@@H](O)[C@H](C)O3)[C@H](N(C)C)[C@H]2O)[C@@H](CC=O)C[C@@H](C)[C@@H](O[C@@H]2CC[C@H](N(C)C)[C@@H](C)O2)/C=C/C=C/C[C@@H](C)OC(=O)C[C@H]1OC(C)=O`, the “activity change, negative = inhibition” value is reported as 3.71%.
For `CC(=O)[C@@]1(O)CC[C@H]2[C@@H]3C[C@H](C)C4=CC(=O)CC[C@]4(C)[C@H]3CC[C@@]21C`, the “activity change, negative = inhibition” value was 0.949%.
